According to PubChem BioAssay (EPA / NIEHS):
The source holds several records for some structures; these can differ, active in one and inactive in another. Calls of active or inactive are those of the source. Rule for the calls: active = hit-call score of the fitted dose curve at least 0.9, where 1 is the maximum; inactive = score below 0.9.

Tests used:
[1] = BSK_3C_SRB: Viability Assessment in the BioMAP Diversity Plus: 3C Assay (AID 2283023); conditions: primary human endothelial cells (HUVEC);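 note: fitted both ways against DMSO so a hit may be signal rise or drop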
How it was run: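 Human umbilical vein endothelial cells in the 3C system, treated 24 h. Total protein measured by 0.1% sulforhodamine B staining after 10% TCA fixation, read at 560 nm; bidirectional fit versus DMSO.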

[2] = read-out: Matrix Metallopeptidase 1 (MMP1), MMP1 (gene 4312); test: BSK_BE3C_MMP1: BioMAP Diversity Plus: BE3C Assay for Matrix Metallopeptidase 1 (MMP1) Biomarker Activity (AID 2283024); conditions: primary human bronchial epithelial cells; actives raise or lower the signal
How it was run: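 MMP1 signal, measured by ELISA after a 24 h chemical exposure of human primary bronchial epithelial cells, is analysed with bidirectional fitting using DMSO as negative control.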

[3] = BSK_4H_SRB: Viability Assessment in the BioMAP Diversity Plus: 4H Assay (AID 2283027); conditions: primary human endothelial cells (HUVEC);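 note: cells exposed to compound for 24 h before staining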;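 for AC50: curves fitted both ways versus DMSO so AC50 may be loss or gain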
How it was run: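 Cytotoxicity readout: sulforhodamine B (0.1%) staining of total protein after 10% TCA fixation, measured at 560 nm in human umbilical vein endothelium at 24 h. DMSO set the baseline; fitting was bidirectional.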

[4] = read-out: Urokinase-type plasminogen activator receptor (uPAR), PLAUR (gene 5329); test: BSK_4H_uPAR: BioMAP Diversity Plus: 4H Assay for Urokinase-type plasminogen activator receptor (uPAR) Biomarker Activity (AID 2283030); conditions: primary human endothelial cells (HUVEC); actives raise or lower the signal
How it was run: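 Human umbilical vein endothelial cells in the 4H system, 24 h after chemical dosing. Cell-surface uPAR measured by ELISA, fitted in both directions versus DMSO; cytotoxicity checked by SRB total protein in parallel cultures.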

[5] = read-out: Vascular endothelial growth factor receptor 2 (Homo sapiens) (UniProt P35968); test: BSK_4H_VEGFRII: BioMAP Diversity Plus: 4H Assay for Vascular endothelial growth factor receptor 2 (VEGFR2) Biomarker Activity (AID 2283031); conditions: primary human endothelial cells (HUVEC); actives raise or lower the signal
How it was run: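 Primary human umbilical vein endothelial cells (4H system), 24 h exposure; cell-surface VEGFR2 measured by ELISA. Bidirectional fitting versus DMSO; cytotoxicity checked in parallel by SRB total-protein staining.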

[6] = read-out: Human Leukocyte Antigen - DR isotype (HLADR), HLA-DRA (gene 3122); test: BSK_BE3C_HLADR: BioMAP Diversity Plus: BE3C Assay for Human Leukocyte Antigen - DR isotype (HLADR) Biomarker Activity (AID 2283032); conditions: primary human bronchial epithelial cells; actives raise or lower the signal
How it was run: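 Chemicals are dosed onto BE3C bronchial epithelial cultures of human origin and left 24 h. HLA-DR is then measured by ELISA, and the endpoint is fitted in both directions using DMSO as the activity baseline.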

[7] = BSK_BE3C_SRB: Viability Assessment in the BioMAP Diversity Plus: BE3C Assay (AID 2283028); conditions: primary human bronchial epithelial cells
How it was run: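 Human bronchial epithelial primary cells in confluent culture, 24 h after chemical dosing; total protein by 0.1% SRB staining after 10% TCA fixation, read at 560 nm. Bidirectional fitting versus DMSO baseline.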

[8] = BSK_3C_Vis: BioMAP Diversity Plus: 3C Assay for Morphology Visualization (AID 2283025); conditions: primary human endothelial cells (HUVEC);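 note: fitted both ways so gain or loss versus DMSO counts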
How it was run: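 Morphology read by light microscopy serves as a background control for the multiplexed 3C assay in human umbilical vein endothelial cells, taken 24 h after dosing, with DMSO as the negative control and bidirectional curve fitting.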

[9] = read-out: Thrombomodulin, THBD (gene 7056); test: BSK_3C_Thrombomodulin: BioMAP Diversity Plus: 3C Assay for Thrombomodulin Biomarker Activity (AID 2283029); conditions: primary human endothelial cells (HUVEC); actives raise or lower the signal
How it was run: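 Endothelial cells from umbilical vein are dosed with test chemical and incubated 24 h. Thrombomodulin is then quantified by ELISA, with DMSO serving as negative control and activity baseline.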

[10] = read-out: Pselectin, SELP (gene 6403); test: BSK_4H_Pselectin: BioMAP Diversity Plus: 4H Assay for Pselectin Biomarker Activity (AID 2283026); conditions: primary human endothelial cells (HUVEC); actives raise or lower the signal
How it was run: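 Endothelial primary cells (human umbilical vein) are dosed, incubated 24 h, and assayed for surface P-selectin by ELISA; responses in either direction are fitted relative to the DMSO negative control.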

| SMILES | outcome [1] | outcome [2] | outcome [3] | outcome [4] | outcome [5] | outcome [6] | outcome [7] | outcome [8] | outcome [9] | outcome [10] | AC50 [4] | AC50 [1] | AC50 [8] | AC50 [3] | AC50 [6] |
| --- | --- | --- | --- | --- | --- | --- | --- | --- | --- | --- | --- | --- | --- | --- | --- |
| FC(F)(F)COC(OCC(F)(F)F)OCC(F)(F)F | inactive | inactive | inactive | inactive | inactive | inactive | – | – | – | – | – | – | – | – | – |
| O=C(Cl)C(F)(F)C(F)(F)C(F)(F)C(=O)Cl | inactive | inactive | inactive | inactive | inactive | inactive | inactive | – | – | – | – | – | – | – | – |
| CNC(C)=O | inactive | inactive | inactive | inactive | inactive | inactive | – | inactive | – | – | – | – | – | – | – |
| O=C(O)c1cccc(C(=O)O)c1 | inactive | inactive | inactive | inactive | inactive | inactive | – | inactive | inactive | – | – | – | – | – | – |
| CC(C)CC(C)O (stereo not given) | inactive | inactive | inactive | inactive | inactive | inactive | – | inactive | – | – | – | – | – | – | – |
| FC(F)(F)C(F)(F)C(F)(F)C(F)(F)C(F)(F)C(F)(F)I | inactive | inactive | inactive | inactive | inactive | inactive | – | – | inactive | – | – | – | – | – | – |
| COCc1nnc(-c2ccc[n+]([O-])c2)n1-c1c(Cl)c(Cl)cc2[nH]c(=O)c(=O)[nH]c12 | inactive | inactive | inactive | inactive | inactive | inactive | – | inactive | – | – | – | – | – | – | – |
| CCCCCCOC(=O)CC(CC(=O)OCCCCCC)(OC(=O)CCC)C(=O)OCCCCCC | inactive | inactive | inactive | inactive | inactive | inactive | – | inactive | inactive | – | – | – | – | – | – |
| NNC(=O)c1ccncc1 | inactive | inactive | inactive | inactive | inactive | inactive | – | inactive | inactive | – | – | – | – | – | – |
| c1ccc2cc3ccccc3cc2c1 | inactive | inactive | inactive | inactive | inactive | inactive | inactive | inactive | – | – | – | – | – | – | – |
| OC[C@H]1O[C@@](CO)(O[C@H]2O[C@H](CO)[C@@H](O)[C@H](O)[C@H]2O)[C@@H](O)[C@@H]1O | inactive | inactive | inactive | inactive | inactive | inactive | – | inactive | inactive | – | – | – | – | – | – |
| NCC(F)(F)C(F)(F)C(F)(F)C(F)(F)F | inactive | inactive | inactive | inactive | inactive | inactive | inactive | – | – | inactive | – | – | – | – | – |
| OCC(CO)(CO)CO | inactive | inactive | inactive | inactive | inactive | inactive | inactive | inactive | – | – | – | – | – | – | – |
| O=C(O)c1ccc2c(c1)nc(C(=O)NC1CCN(C3CC3)CC1)n2Cc1cc(-c2ccc(Cl)s2)on1 | inactive | inactive | inactive | – | inactive | inactive | – | inactive | inactive | – | 0.0541 µM (active) | – | – | – | – |
| OC(O)(C(F)C(O)(O)C(F)(F)F)C(F)(F)F | inactive | inactive | inactive | inactive | inactive | inactive | – | – | inactive | inactive | 20.5 µM (active) | – | – | – | – |
| CCc1ccc(O)c(C(C)(C)C)c1 | – | inactive | – | – | inactive | inactive | – | – | – | – | 36.7 µM (active) | 31.2 µM (active) | 39.3 µM (active) | 32.8 µM (active) | – |
| CC(C)C(=O)Nc1ccc([N+](=O)[O-])c(C(F)(F)F)c1 | inactive | inactive | inactive | inactive | inactive | inactive | – | inactive | inactive | – | – | – | – | – | – |
| O=S1(=O)CCCO1 | inactive | inactive | inactive | inactive | inactive | inactive | inactive | inactive | – | – | – | – | – | – | – |
| FC(F)=C(F)C(F)(F)C(F)(F)C(F)(F)C(F)(F)C(F)(F)C(F)(F)F | inactive | inactive | inactive | inactive | inactive | inactive | inactive | – | – | – | – | – | – | – | – |
| CC(C)CCCCCCOC(=O)C1CCCCC1C(=O)OCCCCCCC(C)C (stereo not given) | inactive | inactive | inactive | inactive | inactive | inactive | – | inactive | – | – | – | – | – | – | – |
| C[Si](C)(C)C(F)(F)C(F)(F)C(F)(F)F | inactive | inactive | inactive | inactive | inactive | inactive | inactive | – | inactive | – | – | – | – | – | – |
| FC(F)C(F)(F)COCC1CO1 (stereo not given) | inactive | inactive | inactive | inactive | inactive | inactive | inactive | – | inactive | – | – | – | – | – | 45.8 µM (active) |
| OC(CCl)CCl | inactive | inactive | inactive | inactive | inactive | inactive | – | inactive | – | – | – | – | – | – | – |
